Over roughly 33,000 sequences, “E-score (-0.5 to 0.5)” has its median near -0.021; the highest 2% begin near 0.32. This excerpt belongs to a sample that is enriched for the highest values.
molecular target: T1, Zap1 (UniProt P47043); test: PBM E-score (8-mer binding enrichment) (E-score (-0.5 to 0.5)); higher = stronger / more preferred TF binding; details: protein concentration: 200 nM; construct: GST-full length
T1 sequence: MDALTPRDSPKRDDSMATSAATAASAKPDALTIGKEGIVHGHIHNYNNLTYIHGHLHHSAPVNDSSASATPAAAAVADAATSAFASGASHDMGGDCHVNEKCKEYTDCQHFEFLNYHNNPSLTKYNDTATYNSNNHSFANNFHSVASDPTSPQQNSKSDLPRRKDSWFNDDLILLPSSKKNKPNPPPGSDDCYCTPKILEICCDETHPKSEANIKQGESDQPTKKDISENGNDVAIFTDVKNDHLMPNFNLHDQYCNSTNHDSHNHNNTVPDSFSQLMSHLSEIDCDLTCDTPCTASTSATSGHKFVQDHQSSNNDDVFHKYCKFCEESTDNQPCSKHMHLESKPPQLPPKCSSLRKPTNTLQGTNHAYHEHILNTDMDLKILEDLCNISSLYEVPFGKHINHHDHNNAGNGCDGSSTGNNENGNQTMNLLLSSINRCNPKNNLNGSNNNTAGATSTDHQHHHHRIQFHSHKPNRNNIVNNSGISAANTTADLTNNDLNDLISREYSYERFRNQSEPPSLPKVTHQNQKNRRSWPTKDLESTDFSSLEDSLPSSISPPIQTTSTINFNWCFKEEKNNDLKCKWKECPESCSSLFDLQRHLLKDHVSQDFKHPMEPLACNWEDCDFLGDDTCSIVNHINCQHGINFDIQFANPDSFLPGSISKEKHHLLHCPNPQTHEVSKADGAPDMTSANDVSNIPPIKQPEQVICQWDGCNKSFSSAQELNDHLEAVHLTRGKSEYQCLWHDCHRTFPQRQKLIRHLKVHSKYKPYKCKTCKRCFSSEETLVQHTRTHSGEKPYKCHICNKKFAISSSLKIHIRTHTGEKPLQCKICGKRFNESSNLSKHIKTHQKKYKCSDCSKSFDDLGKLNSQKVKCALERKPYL
Summary of the method: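 Yeast transcription factors carrying a GST tag, as full-length proteins or DNA-binding domains, were produced by PURExpress in vitro transcription/translation. About 100-200 nM protein was applied to universal all-10-mer Agilent arrays, double-stranded by primer extension on fresh or once-stripped slides. Bound protein was detected with fluorescent anti-GST, and scans were normalised with masliner. The Universal PBM Analysis Suite gave each ungapped eight-base word, pooled with its reverse complement, an E-score, a modified Wilcoxon-Mann-Whitney statistic.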

With ACCGATAC as the sequence, how does the “PBM E-score” value read?
Its value is 0.0986.

ACGACTCG was tested. Which “PBM E-score” value did it give?
The value was -0.134.

With AACCGCGG as the sequence, how does the “PBM E-score” value read?
The value was 0.374.

How did the “PBM E-score” value turn out when GGAGGGGA was run?
The value was -0.0565.

CCGGGTGA was tested. Which “PBM E-score” value did it give?
The value was 0.218.

How did the “PBM E-score” value turn out when ACCTTTGG was run?
The value was 0.236.

With ACAACCCC as the sequence, how does the “PBM E-score” value read?
The value was 0.321.

CATAGAGC was tested. Which “PBM E-score” value did it give?
Its value is -0.238.

GAATGGAC was tested. Which “PBM E-score” value did it give?
The value was 0.0207.

CGTTACTA was tested. Which “PBM E-score” value did it give?
Its value is 0.0809.

Which “PBM E-score” value does the source give for AAGGTATG here?
Its value is 0.226.

For TACAAGTA, which “PBM E-score” value is on record?
The value was 0.0103.

For CAATACCC, which “PBM E-score” value is on record?
Its value is 0.214.

GAGACAAA was tested. Which “PBM E-score” value did it give?
Its value is -0.173.

For AACCCCCT, which “PBM E-score” value is on record?
The value was -0.187.

With CAACCCGA as the sequence, how does the “PBM E-score” value read?
The value was 0.355.

With CACCCTAG as the sequence, how does the “PBM E-score” value read?
The value was 0.353.

How did the “PBM E-score” value turn out when ATCAGGGC was run?
Its value is -0.249.

With AAACTTAT as the sequence, how does the “PBM E-score” value read?
The value was 0.19.

AACCTAAT was tested. Which “PBM E-score” value did it give?
The value was 0.204.

How did the “PBM E-score” value turn out when AACTAACG was run?
The value was 0.166.

For GAGGTAGC, which “PBM E-score” value is on record?
Its value is 0.0662.

CAAAGGTC was tested. Which “PBM E-score” value did it give?
Its value is 0.314.

How did the “PBM E-score” value turn out when CACCCACA was run?
The value was 0.168.

CTTAACCC was tested. Which “PBM E-score” value did it give?
Its value is 0.387.

How did the “PBM E-score” value turn out when AAAAGGTC was run?
The value was 0.367.

How did the “PBM E-score” value turn out when ATACCTTA was run?
The value was 0.184.

With AGTGCCCG as the sequence, how does the “PBM E-score” value read?
The value was -0.203.

AACTTAAC was tested. Which “PBM E-score” value did it give?
The value was 0.244.

TACTGGGA was tested. Which “PBM E-score” value did it give?
The value was 0.0284.

Which “PBM E-score” value does the source give for CGATCCAC here?
The value was 0.00013.

ACCCTAGA was tested. Which “PBM E-score” value did it give?
The value was 0.359.

AAATGGGA was tested. Which “PBM E-score” value did it give?
Its value is -0.0864.

ATAGGGTC was tested. Which “PBM E-score” value did it give?
The value was 0.272.

Which “PBM E-score” value does the source give for ACAAACCG here?
The value was 0.027.

Which “PBM E-score” value does the source give for GTGCTGTA here?
Its value is -0.06.

For CGGTTACA, which “PBM E-score” value is on record?
Its value is 0.411.

Which “PBM E-score” value does the source give for CCTCTGTC here?
The value was 0.0337.

For AAAAACTA, which “PBM E-score” value is on record?
Its value is 0.175.

CGCTGATA was tested. Which “PBM E-score” value did it give?
Its value is -0.172.

For AAACCCCA, which “PBM E-score” value is on record?
Its value is 0.261.

How did the “PBM E-score” value turn out when CCTTGACG was run?
The value was 0.115.

TAGGTTCA was tested. Which “PBM E-score” value did it give?
The value was 0.175.

CTGATTCA was tested. Which “PBM E-score” value did it give?
Its value is -0.158.

Which “PBM E-score” value does the source give for GGTAATAA here?
The value was 0.338.

For CTCCCTGC, which “PBM E-score” value is on record?
The value was -0.212.

With ATCCCTAG as the sequence, how does the “PBM E-score” value read?
The value was 0.0856.

For GCGTACCA, which “PBM E-score” value is on record?
Its value is 0.0288.

CCCAACCC was tested. Which “PBM E-score” value did it give?
The value was 0.163.

Which “PBM E-score” value does the source give for GGATACAA here?
Its value is 0.0969.

For CCCATAAG, which “PBM E-score” value is on record?
Its value is 0.236.

With CAAAGGTA as the sequence, how does the “PBM E-score” value read?
Its value is 0.267.

With AAATGGTC as the sequence, how does the “PBM E-score” value read?
The value was 0.207.

With CCCCATAG as the sequence, how does the “PBM E-score” value read?
Its value is 0.201.

TGTAATAA was tested. Which “PBM E-score” value did it give?
The value was 0.133.

With CGGTGACA as the sequence, how does the “PBM E-score” value read?
The value was 0.193.

How did the “PBM E-score” value turn out when GAAGGTTA was run?
Its value is 0.437.

How did the “PBM E-score” value turn out when AAGACTTA was run?
Its value is -0.0811.

With ACCTTTCC as the sequence, how does the “PBM E-score” value read?
The value was 0.107.

Which “PBM E-score” value does the source give for AGGTACCA here?
Its value is 0.347.

For AAAAGGGT, which “PBM E-score” value is on record?
Its value is 0.386.

How did the “PBM E-score” value turn out when AGTGCGAA was run?
Its value is -0.172.

For AGTGTACC, which “PBM E-score” value is on record?
The value was 0.0741.

For AGAGGTCC, which “PBM E-score” value is on record?
Its value is 0.201.

For GAAGATGA, which “PBM E-score” value is on record?
Its value is 0.0533.

AAGGTAAC was tested. Which “PBM E-score” value did it give?
The value was 0.432.

For ACTGTTCT, which “PBM E-score” value is on record?
Its value is -0.0178.

How did the “PBM E-score” value turn out when CTACCCGC was run?
The value was 0.244.

With TTCTTCAA as the sequence, how does the “PBM E-score” value read?
Its value is 0.0925.

Which “PBM E-score” value does the source give for GGTTACAA here?
Its value is 0.455.

For CACCCTTA, which “PBM E-score” value is on record?
Its value is 0.269.

How did the “PBM E-score” value turn out when CAGGGTGA was run?
Its value is 0.313.

How did the “PBM E-score” value turn out when CAAGGGCC was run?
Its value is 0.0489.

How did the “PBM E-score” value turn out when CTCCGAAC was run?
Its value is -0.196.

Which “PBM E-score” value does the source give for CCTGACCG here?
The value was 0.0354.

For AAGTTACA, which “PBM E-score” value is on record?
The value was 0.169.

CAGGCTAG was tested. Which “PBM E-score” value did it give?
Its value is -0.141.

For GAGTAACA, which “PBM E-score” value is on record?
The value was 0.135.

With CCAGGTAA as the sequence, how does the “PBM E-score” value read?
The value was 0.041.

For CATAGATG, which “PBM E-score” value is on record?
Its value is -0.173.

CCCCTTTA was tested. Which “PBM E-score” value did it give?
Its value is -0.00689.

Which “PBM E-score” value does the source give for CACCTGTA here?
The value was -0.0421.

Which “PBM E-score” value does the source give for CTACCCTC here?
The value was 0.35.

CCATGACC was tested. Which “PBM E-score” value did it give?
The value was 0.416.

ATACCAAA was tested. Which “PBM E-score” value did it give?
Its value is 0.153.

Which “PBM E-score” value does the source give for ACCTACCA here?
Its value is 0.126.

With GCATAAGC as the sequence, how does the “PBM E-score” value read?
The value was -0.0977.
